# A selection: hits, their analogues and other compounds. The true share with any hit is near 2.9%.
# PLC-beta3 inh: PLC-beta3 (human) inhibition, primary screen; Purified PLC-beta3, fluorogenic substrate, fluorescence; inhibition, % at 12.2 µM; actives 0.18% (n = 370,000); in the data active means inhibition above about 11%
# PLCg1 inh: PLC-gamma1 (human) inhibition, primary screen; inhibition, % at 12.2 µM; purified PLC-gamma1, fluorogenic substrate, fluorescence; actives 0.84% (n = 370,000); P19174; AID 720700; in the data active means inhibition above about 9.5%
# ADAM10 inh: ADAM10 inhibition, QFRET primary screen | actives 0.62% (n = 370,000) | recombinant ADAM10, EDANS/DABCYL FRET peptide cleavage, 3 h | inhibition, % at 7 µM;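 active means inhibition above a per-campaign cutoff equal to the mean of compounds falling between control-based bounds plus 3 SD, cut at about 20% in these data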
# Target sequence (O14672 214-748 limits assumed): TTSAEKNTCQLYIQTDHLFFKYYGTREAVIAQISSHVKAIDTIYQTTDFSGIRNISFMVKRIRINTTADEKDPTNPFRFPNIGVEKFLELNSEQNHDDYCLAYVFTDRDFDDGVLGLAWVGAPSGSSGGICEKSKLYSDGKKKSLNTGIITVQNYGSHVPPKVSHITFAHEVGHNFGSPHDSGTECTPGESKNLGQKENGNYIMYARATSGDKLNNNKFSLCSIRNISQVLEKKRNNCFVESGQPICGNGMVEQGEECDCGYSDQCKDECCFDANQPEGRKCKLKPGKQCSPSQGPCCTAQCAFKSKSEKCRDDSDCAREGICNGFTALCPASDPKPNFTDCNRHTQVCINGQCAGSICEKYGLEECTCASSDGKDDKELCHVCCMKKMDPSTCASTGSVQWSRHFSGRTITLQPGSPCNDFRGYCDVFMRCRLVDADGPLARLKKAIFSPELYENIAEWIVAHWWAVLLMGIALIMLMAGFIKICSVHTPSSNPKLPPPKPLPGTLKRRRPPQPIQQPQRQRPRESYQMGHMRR
# ADAM17 inh: inhibitors of human ADAM17; inhibition, % at 6.95 µM; AID 720648; recombinant ADAM17, EDANS/DABCYL FRET peptide cleavage; P78536; actives 0.83% (n = 370,000);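 active means inhibition above the mean of compounds lying between control limits plus 3 SD, set per campaign, cut at about 8.5% in these data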
# proKLK7 act: activates the human kallikrein-7 zymogen. purified proKLK7, EDANS-DABCYL substrate fluorescence; 100% is mature enzyme control, 0% vehicle. activation, % at 7 µM. P49862. actives 0.9% (n = 370,000);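 active means activation above the mean of all tested compounds plus 3 SD, computed per campaign excluding outliers beyond control limits, cut at about 13% in these data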
# proKLK7 act conf: proKLK7 activation, confirmation. shares compounds with proKLK7 act. purified proKLK7, EDANS-DABCYL substrate fluorescence; scaled: vehicle 0, mature enzyme 100. activation, % at 7 µM. actives 68% (n = 3,200);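 active means activation, as change over the incubation, above the mean of all tested compounds plus 3 SD, cut at about 13% in these data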
# EDANS interfere: fluorescence interference counter-screen for KLK7 activators; actives 80% (n = 3,200); activation, % at 7 µM; EDANS-DABCYL substrate fluorescence interference, no enzyme, 4 h; solvent 0%, active enzyme control 100%; shares compounds with proKLK7 act;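 active means activation above the all-compound mean plus 3 SD, ignoring values outside control-based bounds, cut at about 4.8% in these data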;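 further: value is the 4 h activation minus the activation read at time zero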
# Hits are given with their value; . = inactive; / = no result shown; ! = not confirmed by another sample.
SMILES,PLC-beta3 inh,PLCg1 inh,ADAM10 inh,ADAM17 inh,proKLK7 act,proKLK7 act conf,EDANS interfere
CCOc1ccc(C(=O)/C=C/c2ccccc2C(F)(F)F)cc1,.,.,.,.,.,/,/
FC(F)(F)c1ccccc1Cc1c(C2CCCCC2)nc2c3ccccc3ccn12,.,.,.,.,.,/,/
O=C(CSc1nc2ccccc2s1)Nc1ccc(Cl)c(S(=O)(=O)N2CCOCC2)c1,.,.,.,.,.,/,/
COc1cccc(CNC(=O)[C@H]2CCCN2C(=O)[C@H]2CCCN2)c1,.,.,.,.,.,/,/
O=C1c2ccccc2NC(c2ccccc2)N1NS(=O)(=O)c1ccccc1 (stereo not given),.,.,.,.,.,/,/
CCOC(=O)c1cnn2c(C(F)(F)F)cc(-c3ccccc3)nc12,.,.,.,.,19,.,.
O=C(C[C@@H]1CC[C@@H]2[C@H](COC[C@H](O)CN2Cc2cccc(C(F)(F)F)c2)O1)NCc1ccc(Cl)cc1,.,.,.,.,.,/,/
COc1ccc(CCNC(=O)c2sc(=S)n(C)c2N)cc1,.,.,.,.,15,15,13
Nc1nc2nccc(-c3ccccn3)n2n1,.,.,.,.,.,/,/
Cc1ccc(OCC(=O)N2CCC3(CC2)CC(=O)c2ccccc2O3)cc1,.,.,.,.,.,/,/
COCCCNC(=S)N/N=C/c1ccc(N(C)C)cc1,.,.,.,.,26.2,41.1,40.5
CCOC(=O)CNc1c(-c2ccc(Cl)cc2)nc2cnccn12,.,.,.,.,64.6,77.0,80.3
COc1cccc(C(=O)Nc2cc(-c3cn4cccnc4n3)ccc2C)c1,.,.,.,.,31,.,.
CCCNC(=O)COC(=O)c1cc2c(=O)n3ccccc3nc2s1,.,.,.,.,20,73,86
CN(Cc1cnc2nc(N)nc(N)c2n1)c1ccc(C(=O)NC(CCC(=O)O)C(=O)O)c2ccccc12 (stereo not given),.,.,.,.,19,.,.
CC1=NN(c2ccc(S(=O)(=O)O)cc2C)C(=O)C1,.,.,.,.,.,/,/
CNC(=S)NNC(=O)c1cccs1,.,.,.,.,13.3,14.4,13.0
COc1ccc(-c2c(C)oc3c(CN4CCOCC4)c(O)ccc3c2=O)cc1OC,.,.,.,.,.,/,/
COc1cc(C)cc(C(=O)C=Cc2ccccc2)c1O,.,.,.,.,14.1,.,10.8
Cc1ccccc1CN(C)C[C@H]1OCc2cnnn2CCCC(=O)N([C@@H](C)CO)C[C@@H]1C,.,.,.,.,.,/,/
COc1cc(OC)cc(C(=O)N[C@H](C(=O)OCC(=O)Nc2ccc(OC)c(OC)c2)C(C)C)c1,.,.,.,.,.,/,/
CCCSc1nc(C)c2cc(C)cc(C)c2n1,.,.,.,.,.,/,/
CCc1nn(CC(=O)NCCN2CCN(C)CC2)c(=O)c2cc3c(OC)cccc3n12,.,.,.,.,34,27,34
Cc1ccc(S(=O)(=O)N(C)[C@H]2C[C@H]3c4cc(-c5ccccc5C)ccc4CCN3C[C@H]2[C@H](C)O)cc1,.,.,.,.,.,/,/
O=C(CC1CCCC1)N1CC[C@H]2[C@H](CCCN2Cc2ccc(F)cc2)C1,.,.,.,.,.,/,/
SMILES,PLC-beta3 inh,PLCg1 inh,ADAM10 inh,ADAM17 inh,proKLK7 act,proKLK7 act conf,EDANS interfere
Cc1ccc(S(=O)(=O)N2CCCC2C(=O)N2CCc3ccccc3C2)cc1C (stereo not given),.,.,.,.,.,/,/
COc1cccc2[nH]c3c(N4CCC(C)CC4)ncnc3c12,.,.,.,.,.,/,/
O=C(CCNS(=O)(=O)c1ccccc1F)N1CCN(Cc2ccccc2)CC1,.,.,.,.,.,/,/
CCc1ccc(/C=C/C(=O)NC2=NCCS2)cc1,.,.,.,.,/,/,/
O=C1CC(O)(C(F)F)Oc2ccc3ccccc3c21 (stereo not given),.,.,.,.,47,.,.
CCC(=O)Oc1ccc2c(C)cc(=O)oc2c1C,.,.,.,.,421.5,697.2,674.8
Cc1ccc(-n2c(Cc3cccs3)nnc2SCc2ccc(C#N)cc2)cc1,.,.,.,.,.,/,/
CCc1cc(=O)oc2c3c(cc(OCC(=O)NC4CC4)c12)OC(C)(C)CC3,.,.,.,.,13,.,.
CN(C)Cc1ccccc1-c1cccc2nccn12,.,.,.,.,19,.,.
O=C(CSc1nnc(-c2ccc(O)cc2)o1)Nc1ccccc1Br,.,.,.,.,.,/,/
Cc1ccc(-n2c(SCC(=O)Nc3ccccc3-c3ccccc3)nnc2-c2ccco2)cc1,.,.,.,.,.,/,/
Cc1noc(C)c1-c1ccc(C(=O)Nc2cccc(C(F)(F)F)c2)c2occc12,.,.,.,.,.,/,/
COC(=O)c1cc(C(c2ccccc2O)C2CCC(C)(C)O2)n2ccccc12 (stereo not given),.,.,.,.,36,.,.
CCc1c(C)nc(SCC(=O)CC(=O)OC(C)C)c(C#N)c1C,.,.,.,.,48.2,26.5,24.1
CCOC(=O)N1CCN(S(=O)(=O)c2ccc(C(=O)Nc3sc4c(c3C#N)CC(C)(C)NC4(C)C)cc2)CC1,.,.,.,.,109,53,51
O=C1NC(c2ccccc2O)Nc2ccccc21 (stereo not given),.,.,.,.,22.3,.,16.9
O=C(COC(=O)C1CC2C=CC1C2)Nc1ccc2c(c1)OC(F)(F)O2 (stereo not given),.,.,.,.,.,/,/
CCOC(=S)SCC(=O)N1CCc2cc(OC)c(OC)cc2C1C1C(=O)CC(C)(C)CC1=O (stereo not given),.,.,.,.,25.8,.,.
CCOc1ccccc1Oc1c(C)oc2c(CN3CCN(C)CC3)c(O)ccc2c1=O,.,.,.,.,77,77,74
Nc1ccc(-c2nc3cc(N)ccc3o2)cc1,.,.,.,.,55.0,64.8,75.2
COC(=O)C1=CN(Cc2ccc(F)cc2)C=C(C(=O)OC)C1c1cc(OC)c(OC)c(OC)c1,.,.,.,.,.,/,/
Nc1c2ccccc2nc2ccccc12,.,.,.,.,14!,52,71
Cc1cc(Br)c2nc(-c3cccc(Br)c3)c(Cc3cccc(Cl)c3)n2c1,.,.,.,.,.,/,/
CN(C)/C=N/c1nc2nccc(-c3cccc(Cl)c3)n2n1,.,.,.,.,15,34,45

# Source: PubChem BioAssay (The Scripps Research Institute Molecular Screening Center)
